FBW7 act – FBW7 E3 ligase activators, primary screen, biochemical, AlphaScreen, human. F-box/WD repeat-containing protein 7 (Homo sapiens), Q969H0. AlphaScreen FBW7–phospho-cyclin E peptide binding, activator screen. normalized activity (activation), % at 26.1 µM. 0.13% of 650,000 active; in the data active = normalized activity above about 1.9%;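 also: purified mutant Fbw7 with reduced substrate affinity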
Target sequence (Q969H0 whole entry, looked up): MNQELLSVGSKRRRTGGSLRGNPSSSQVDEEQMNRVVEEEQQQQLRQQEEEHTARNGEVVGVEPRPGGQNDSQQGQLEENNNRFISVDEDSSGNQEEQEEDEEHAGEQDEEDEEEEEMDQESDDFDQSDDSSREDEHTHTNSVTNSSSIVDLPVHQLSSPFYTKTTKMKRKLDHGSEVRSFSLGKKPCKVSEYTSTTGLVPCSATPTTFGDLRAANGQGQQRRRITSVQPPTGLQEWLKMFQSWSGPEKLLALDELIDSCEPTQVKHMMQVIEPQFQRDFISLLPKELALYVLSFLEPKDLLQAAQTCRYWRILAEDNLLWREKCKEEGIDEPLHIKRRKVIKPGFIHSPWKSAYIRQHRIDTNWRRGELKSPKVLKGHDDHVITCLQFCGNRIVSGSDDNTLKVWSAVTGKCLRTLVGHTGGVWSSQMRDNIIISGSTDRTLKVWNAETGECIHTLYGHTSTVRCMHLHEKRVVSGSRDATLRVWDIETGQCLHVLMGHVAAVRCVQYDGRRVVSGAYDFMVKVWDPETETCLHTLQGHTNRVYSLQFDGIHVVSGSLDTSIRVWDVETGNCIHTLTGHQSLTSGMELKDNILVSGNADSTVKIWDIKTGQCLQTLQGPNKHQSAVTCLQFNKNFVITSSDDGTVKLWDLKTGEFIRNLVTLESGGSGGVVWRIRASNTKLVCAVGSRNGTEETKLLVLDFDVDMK
GPR151 ag – activators of human GPR151, primary screen, cell-based, PathHunter beta-arrestin, luminescence. PathHunter beta-arrestin GPR151 cells. activation, % at 11.2 µM. G-protein coupled receptor 151 (Homo sapiens), Q8TDV0. AID 1508602, 2020. 1% of 650,000 active; in the data active = activation above about 4.9%
MITF inh – MITF inhibitors, primary screen, biochemical, AlphaScreen, human; Microphthalmia-associated transcription factor (Homo sapiens), O75030; AlphaScreen MITF homodimerization, bead proximity signal; AID 1259374, 2018; inhibition, % at 2.6 µM; 0.91% of 650,000 active; in the data active = inhibition above about 50%
TEAD-YAP block – TEAD-YAP interaction inhibition, primary screen, TEAD-YAP interaction inhibitor project, luminescence, HEK-TIYL cells; TEAD-Gal4/YAP UAS-luciferase luminescence; inhibition, % at 9.12 µM; 1.4% of 640,000 active; AID 1259422, 2018; in the data active = inhibition above about 32%
MITF inh conf – MITF inhibitors, retest of hits, confirmation, biochemical, AlphaScreen, triplicate | shares compounds with MITF inh | AlphaScreen MITF homodimerization, biotin/His-MITF beads | 16% of 4,700 active | AID 1259372, 2018 | inhibition, % at 2.6 µM;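 active = inhibition above a cutoff derived from the DMSO control wells, cut at about 28% in these data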;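 also: inhibitors lower the bead chemiluminescence by keeping MITF from dimerizing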
AS interf DR – AlphaScreen optical interference compounds, dose response, counter-screen, biochemical, HTS; shares compounds with MITF inh; AlphaScreen optical interference counterscreen, cell-free; IC50, µM; 6% of 480 active; AID 1259373, 2018; call rule not given here
AlphaScreen intf2 – AlphaScreen optical interference compounds, counter-screen for MITF inhibitor project, biochemical, triplicate; shares compounds with MITF inh; LysRS AlphaScreen counterscreen, signal interference; inhibition, % at 2.6 µM; 7.6% of 4,700 active; AID 1259376, 2018;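 active = inhibition above a cutoff derived from the DMSO control wells, cut at about 30% in these data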
Numbers stand for hits; 0 = inactive; - = no result shown; ! = a repeat was not active. Hits are enriched below; roughly 3.5% of the tested compounds scored in any of these assays.

SMILES | FBW7 act | GPR151 ag | MITF inh | TEAD-YAP block | MITF inh conf | AlphaScreen intf2 | others
CN(CCc1ccccn1)C(=O)COc1ccc2ccccc2c1 | 0 | 0 | 84 | 0 | 0 | 0
Cc1sc2nc(C3CC3)n(C3CCN(CC(=O)N(C(C)C)C(C)C)CC3)c(=O)c2c1C | 0 | 0 | 0 | 0 | - | -
COCCn1c(SCC(=O)Nc2ccc(C(N)=O)cc2)nnc1-c1ccc(Cl)cc1 | 0 | 0 | 0 | 0 | - | -
O=C(O)/C=C/C(=O)Nc1ccc(SC(F)F)cc1 | 0 | 0 | 55.9 | 0 | 0 | 0
COc1ccc(C)cc1NC(=O)C(NCC(O)c1ccccc1)c1ccccc1 (stereo not drawn) | 0 | 0 | 84 | 0 | 30 | 0 | AS interf DR=0
O=C(O)c1cc(S(=O)(=O)Nc2ccc3cn[nH]c3c2)ccc1O | 0 | 0 | 76 | 0 | 52 | 0 | AS interf DR=0
CCOC(=O)NC(=S)N/N=C/c1ccccn1 | 0 | 0 | 64 | 0 | 0 | 32
CCC(Sc1nnc(-c2ccc(OC)c(OC)c2)c(-c2ccc(OC)c(OC)c2)n1)C(=O)NC1CCCCC1 (stereo not drawn) | 0 | 0 | 0 | 0 | - | -
O=C(CSc1nc2ccc(Nc3nc(N4CCOCC4)nc(N4CCOCC4)n3)cc2s1)NCC1CCCO1 (stereo not drawn) | 0 | 0 | 0 | 0 | - | -
O=C(CNCCc1ccc2c(c1)OCCO2)N1CCc2ccccc21 | 0 | 0 | 51 | 0 | 0 | 0
COc1ccc(S(=O)(=O)N2CCC(N3CCN(Cc4ccccc4)CC3)CC2)cc1 | 0 | 0 | 78.5 | 0 | 0 | 0
O=C1c2cccc3cccc(c23)C(=O)N1CCCN(C(=O)c1cccc(Br)c1)c1ccc(Oc2ccccc2)cc1 | 0 | 0 | 0 | 0 | - | -
CCOc1ccccc1OCCOCCNCc1ccccc1 | 0 | 0 | 82 | 0 | 0 | 0
O=C(C1CCNCC1)N1CCc2ccccc2C1 | 0 | 0 | 60 | 0 | 0 | 0
O=C(c1ccccc1F)N1CCN(Cc2ccncc2)CC1 | 0 | 0 | 73 | 0 | 0 | 0
Cc1cc(Nc2ccc(N3CCOCC3)cc2)nc(NC2CCN(Cc3ccccc3)CC2)n1 | 0 | 0 | 0 | 0 | - | -
CCC(Sc1nc2cc(OC)c(OC)cc2c(=O)n1Cc1ccco1)C(=O)Nc1ccc(Cl)cc1 (stereo not drawn) | 0 | 0 | 0 | 0 | - | -
COc1ccc(OC)c(CN2CCN(Cc3cc(OC)c(OC)c(OC)c3)CC2)c1 | 0 | 0 | 68 | 0 | 0 | 0
Cn1c(=O)[nH]c(=O)c2c1nc(N1CCc3ccccc3C1)n2CCCSc1ncccn1 | 0 | 0 | 0 | 0 | - | -
Nc1ccc(-c2nc3cc(N)ccc3o2)c(O)c1 | 0 | 0 | 0 | 0 | - | -
O=C(c1ccccc1F)N1CCN(Cc2ccccc2C(F)(F)F)CC1 | 0 | 0 | 58 | 0 | 0 | 0
Cc1ccc(OCCOCCN2CCN(C)CC2)c(C)c1 | 0 | 0 | 65 | 0 | 0 | 0
Cc1cccc(NC(=O)C2CC(O)CN2C(=O)OCC(C)C)c1 (stereo not drawn) | 0 | 0 | 0 | 0 | - | -
O=C(CCCCC(=O)n1nnc2ccccc21)n1nnc2ccccc21 | 0 | 0 | 0 | 0 | - | -
CCCN(CCC)C(=O)CSc1nc2n[nH]c(C)c2c(=N)n1-c1cccc(C)c1 | 0 | 0 | 0 | 0 | - | -
SMILES | FBW7 act | GPR151 ag | MITF inh | TEAD-YAP block | MITF inh conf | AlphaScreen intf2 | others
O=c1cc(-c2ccccc2O)oc2cc(O)ccc12 | 0 | 0 | 0 | 0 | - | -
O=C(NC1CCN(Cc2ccccc2)CC1)c1csc(-c2ccccc2)n1 | 0 | 0 | 0 | 0 | - | -
CC(C)NC(=O)CCS(=O)(=O)c1ccc(Br)cc1 | 0 | 0 | 0 | 0 | - | -
Cc1ccccc1CN1CCN(C2CCCCCC2)CC1 | 0 | 0 | 68.8 | 0 | 0 | 0
O=C(CNCc1ccccc1F)N1CCN(C(=O)CNCc2ccccc2F)CC1 | 0 | 0 | 61 | 0 | 0 | 0
S=c1nc2ccccc2c2[nH]c3ccccc3n12 | 0 | 0 | 56 | 0 | 0 | 0
Cc1ccc(-c2nnc(Nc3cccc(Cl)c3)c3ccccc23)cc1S(=O)(=O)NCc1ccccn1 | 0 | 0 | 0 | 0 | - | -
O=C(CN1CCCCC1)Nc1c2c(nc3ccccc13)CCC2 | 0 | 0 | 53 | 0 | 0 | 0
COc1cccc(CN2CCNC(=O)C2CC(=O)N(C)Cc2ccno2)c1 (stereo not drawn) | 0 | 0 | 0 | 0 | - | -
COC(=O)CSc1nc(-c2cccs2)cc(-c2ccc(F)cc2)c1C#N | 0 | 0 | 0 | 0 | - | -
CC(C)(Cc1ccc(O)cc1)NC(=O)SCc1ccccc1 | 0 | 0 | 0 | 0 | - | -
COc1ccc(CNC(=O)CNCC2(N3CCOCC3)CCCCC2)cc1 | 0 | 0 | 55 | 0 | 0 | 0
O=P(O)(O)O[C@@H]1[C@H](O)[C@H](O)[C@@H](OP(=O)(O)O)[C@H](OP(=O)(O)O)[C@H]1O | - | 0 | 54! | - | 0 | 0
N#Cc1c(C(F)(F)F)cc(-c2ccncc2)nc1SCCN1CCOCC1 | 0 | 0 | 0 | 0 | - | -
CN1CCN(C(=O)C2CCCN(S(=O)(=O)c3ccc(F)cc3)C2)CC1 (stereo not drawn) | 0 | 0 | 74 | 0 | 0 | 0
Cc1nc(NC(=O)CSc2nnc3n(C)c(=O)c4ccccc4n23)sc1C | 0 | 0 | 0 | 0 | - | -
COc1ccc(Nc2c3c(nc4ccccc24)CCC3)cc1 | 0 | 0 | 0 | 0 | - | -
COc1ccc(CN2CCN(CCCc3ccccc3)CC2)c(OC)c1 | 0 | 0 | 74.3 | 0 | 0 | 0
Cc1cc(OCCN2CCN(C)CC2)ccc1[N+](=O)[O-] | 0 | 0 | 56 | 0 | 0 | 0
COc1cc(CN2CCN(C3CCCCC3)CC2)cc(OC)c1O | 0 | 0 | 65 | 0 | 0 | 0
COc1ccc(CN2CCN(Cc3cccc4ncccc34)CC2CCO)c(F)c1 (stereo not drawn) | 0 | 0 | 0 | 0 | - | -
O=C(NO)c1nc[nH]c1C(=O)NO | 0 | 0 | 98.4 | 0 | 98.9 | 100.6
CNC(=O)c1cc2c(=O)n3cccc(C)c3nc2n(C)c1=N | 0 | 0 | 0 | 0 | - | -
COc1ccc(/C=C/C(=O)Nc2cc([N+](=O)[O-])ccc2F)cc1OC | 0 | 0 | 0 | 0 | - | -
COc1ccc(C)cc1NC(=O)CCN1CCOCC1 | 0 | 0 | 0 | 0 | - | -
SMILES | FBW7 act | GPR151 ag | MITF inh | TEAD-YAP block | MITF inh conf | AlphaScreen intf2 | others
Cc1cccc(CN2CCN(c3ncccn3)CC2)c1 | 0 | 0 | 54 | 0 | 0 | 0
COc1ccc(CN2CCC(N3CC(C)OC(C)C3)CC2)cc1OC (stereo not drawn) | 0 | 0 | 62.8 | 0 | 0 | 0
C=CCNCCOc1ccc(C)cc1[N+](=O)[O-] | 0 | 0 | 52 | 0 | 0 | 0
COc1cccc(N2CCN(c3cc(C)nc4ncnn34)CC2)c1 | 0 | 0 | 0 | 0 | - | -
NC(=O)c1cc(NC(=O)COC(=O)COc2cccc(C(F)(F)F)c2)cc(C(N)=O)c1 | 0 | 0 | 53 | 0 | 48 | 0 | AS interf DR=0
CC(=O)c1cccc(N2C(=O)c3ccc(C(=O)OCC(=O)c4ccc([N+](=O)[O-])cc4)cc3C2=O)c1 | 0 | 0 | 60 | 0 | 0 | 0
FC(F)(F)c1ccc(-c2cnnc(N3CCSCC3)n2)cc1 | 0 | 0 | 0 | 0 | - | -
CCOc1ccc2nc(SCC(=O)Nc3ccc4nc(SCc5ccc(C(C)(C)C)cc5)sc4c3)sc2c1 | 0 | 0 | 0 | 0 | - | -
COC(=O)c1cc(S(=O)(=O)NCc2ccccc2OC)c[nH]1 | 0 | 0 | 75 | 0 | 0 | 0

From PubChem BioAssay
